Pf growth 48h = P. falciparum growth inhibition at 48 hours (one generation); P. falciparum luciferase growth in erythrocytes, 48 h; Potency, µM (series often up to 28.7 µM), for the others: at the top dose activity change, negative = inhibition, most hits filed as inhibitors; actives 5.9% (n = 310,000); AID 504832; further: potency means the concentration at half of the fitted maximal effect; on the % scale 0 is the no-effect control and ±100 the full control effect
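First compound was added to culture medium, then infected red cells at 0.1% parasitemia and 2% hematocrit (final). After incubation at 37 C under 5% CO2, luciferase detection reagent was dispensed and light output recorded.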
Pf growth 96h = P. falciparum growth inhibition at 96 hours; P. falciparum luciferase reporter growth, 96 h; Potency, µM (titrated, usually from 28.7 µM), for the others: at the highest dose activity change, negative = inhibition, actives largely listed as inhibitors; actives 6.9% (n = 320,000); further: potency means the concentration at half of the fitted maximal effect; on the % scale 0 is the no-effect control and ±100 the full control effect
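P. falciparum expressing integrated firefly luciferase, in erythrocytes at 2% hematocrit, 0.05% parasitemia, incubated with compounds 96 h at 37 C, 5% CO2. Growth inhibition read as loss of luminescence; two-generation exposure targets delayed-death apicoplast inhibitors.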
CHX counter = counter-screen for Shiga toxin inhibitors: cycloheximide protein synthesis inhibition | actives 12% (n = 300,000) | cell reporter, cycloheximide protein synthesis inhibition counterscreen | max response, % | AID 2314; in the data active means max response mostly above about 13%, no sharp cut-off; inactive means mostly below about 14%; further: read at 38.3 µM for the half of the compounds with a filed dose; 0% is about no effect
MARV entry inh = blocks Marburg virus binding to or entry into cells; Potency, µM (titrated, usually from 37.8 µM), inactives show at the highest dose activity change, negative = inhibition, usual class: inhibitors; Marburg virus pseudotyped entry inhibition, cell reporter; actives 1.8% (n = 300,000); calls by dose curve; tested in HEK293 cells; further: potency means the concentration at half of the fitted maximal effect; on the % scale 0 is the no-effect control and ±100 the full control effect
LASV entry inh = blocks Lassa virus binding to or entry into cells | Lassa virus pseudotype entry inhibition, cell reporter | Potency, µM (top dose mostly 37.9 µM), without a hit: at the highest dose activity change, negative = inhibition, hits mostly inhibitors | actives 1.2% (n = 300,000); calls by dose curve; tested in HEK293 cells; further: potency means the concentration at half of the fitted maximal effect; on the % scale 0 is the no-effect control and ±100 the full control effect; nearly all actives have a fitted effect of over 50% in size
Shiga toxin inh = inhibitors of Shiga toxin in Vero cells. Vero cells, Shiga toxin protein synthesis inhibition reporter. inhibition, % at 38.7 µM. actives 9.2% (n = 290,000). AID 2315; in the data active means inhibition mostly above about 28%, no sharp cut-off; inactive means mostly below about 43%; further: 0% is about no effect
* = called active by the depositor; i = inactive; ? = inconclusive; · = not tested or not shown; [ ] = another dose, or the depositor's remark. Compounds with a hit are over-represented: about 19% of the library has one in this group of screens. Unless noted, the call rests on the fitted dose curve; in most records, active means well fitted inhibition curve with a large enough effect; inconclusive means small, poorly fitted or top-dose-only effect, or another doubt; inactive means no such curve, though single readings can be large or run the other way.

SMILES	Pf growth 48h	Pf growth 96h	CHX counter	MARV entry inh	LASV entry inh	Shiga toxin inh
CCOc1c(N2CC(C)OC(C)C2)c(=O)c1=O (stereo not given)	-3%	14%	-3	11%[46.1 µM]	-1%	-5
FC(F)Oc1ccc(NC(=S)Nn2cnnc2)cc1	-17%	0%	0	·	·	-5
Cc1ccc(-n2c(SCC(=O)N3CCCc4ccccc43)nnc2-c2cccnc2)c(C)c1	?	-19%	-1	-17%	8%	-2
CC(=O)C1=C(C)N(Cc2ccccc2)C(=O)N[C@H]1CCc1ccccc1	?	?	-3	?	12µM*	-5
O=C(Nc1ccc(Cl)cc1)Nc1ccccn1	83%	7%	41*	·	·	103*
CC1CN(CC(=O)Nc2cccc(C(=O)Nc3cccc(C(F)(F)F)c3)c2)CC(C)O1 (stereo not given)	·	0.15µM*	-3	?	?	-4
BrC(=C\c1ccccc1)/C=N/n1cnnc1	10µM*	26%	43*	·	·	31*
CCOCc1nnc(NC(=O)c2cc(OC)c(OC)c(OC)c2)s1	27%	?	-3	-4%[46.1 µM]	?	46
COc1ccccc1NC(=O)C(C)N(C)Cc1ccc(Cl)s1 (stereo not given)	8.3µM*	?	4	-16%	?	10
COc1cccc(-c2ccc3c(N)c(C(=O)Nc4cc(F)ccc4F)sc3n2)c1	·	·	·	·	0%[46.1 µM]	·
COC(=O)c1ccc(NC(=O)CSc2nc3ccccc3c(=O)[nH]2)cc1	·	27%	-1	-5%	?	-3
Cc1c(NC(=O)c2cccs2)cccc1[N+](=O)[O-]	20%	0%	3	27%[46.1 µM]	4%	-4
CN(C)c1cccc(C(=O)Nc2ccc(-c3nc4ccccc4s3)cc2)c1	·	·	·	·	-21%[46.1 µM]	·
COc1ccc(-n2c(=O)cc(N3CCN(c4ccccc4)CC3)[nH]c2=O)cc1	3%	?	60*	?	2%	-12
COc1ccc(C2=NCCn3nc4cc(C(F)(F)F)ccc4c32)cc1	-87%	?	·	·	·	·
Cc1cccc(-c2nnc3sc(-c4ccccc4)nn23)c1	14%	2.3µM*	4	?	-16%	5
Cc1ccc(C)c(Cn2cnc3c(cnn3C(C)(C)C)c2=O)c1	?	18%	9	?	6.3µM*	0
COC(=O)c1ccc(N/C=C/C(=O)c2ccc(OC)c(OC)c2)cc1	6%	-10%	8	?	-16%	-9
O=C(c1ccco1)N1CCN(Cc2nnnn2C2CCCCC2)CC1	-7%	32%	-6	-6%[46.1 µM]	4%	-9
CCOc1ccc(OCCn2c(=S)[nH]c3ccccc32)cc1	?	?	2	·	·	-4
S=C1NCCc2ccccc2C1c1ccccc1Cl (stereo not given)	13µM*	?	-4	-36%	-5%	-5
OC(CCN1CCOCC1)c1ccccc1 (stereo not given)	75%	121%	-1	-2%[46.1 µM]	8%[46.1 µM]	-6
Cc1ccc(C)c(Cn2nnc3c(=O)[nH]c(C4CCCN(C(=O)c5cccs5)C4)nc32)c1 (stereo not given)	?	-1%	-3	?	?	2
CN(Cc1ccccc1F)C(=O)c1ccc(Oc2ccccc2)cc1	6%	2%	2	·	·	19
CCN(CC(=O)Nc1cc(S(=O)(=O)N2CCCCC2)ccc1Cl)Cc1ccccc1	10µM*	10µM*	·	?	?	·
SMILES	Pf growth 48h	Pf growth 96h	CHX counter	MARV entry inh	LASV entry inh	Shiga toxin inh
CC1CC(C)CN(C(=O)c2ccc(NS(=O)(=O)c3ccc4[nH]c(=O)[nH]c4c3)cc2)C1 (stereo not given)	?	?	·	12%	6%	·
COC(=O)C1=C(C)NC(C)=C(C(=O)OC(C)(C)CN(C)CCC(c2ccccc2)c2ccccc2)C1c1cccc([N+](=O)[O-])c1 (stereo not given)	1.5µM*	3µM*	·	?	8.2µM*	·
CC(C)c1ccc(O)c(NC(=O)c2cccnc2)c1	·	10µM*	-3	2%	4%	-13
COC(=O)C1=C(c2ccc(Cl)c(C(F)(F)F)c2)C[C@@H]2CC[C@H]1N2C(=O)NCCO	?	-7%	·	·	·	·
COc1ccc(C(=O)Oc2ccc(/C=N/O)cc2)cc1	49%	?	74*	2%	1%	83*
Cc1cccc2c(=O)cc(CSc3ccccc3NC(=O)c3cccc(Br)c3)[nH]c12	·	·	·	·	-1%[46.1 µM]	·
O=c1cc(N2CCc3ccccc3C2)[nH]c(=O)n1-c1ccc(Br)cc1	21%	7.4µM*	1	-1%	-3%	12
Oc1ccccc1/C=N/N1CCN(c2ccccn2)CC1	86%	42%	37*	?	2%[46.1 µM]	90*
COc1ccc(NC(=O)/C=C/c2ccccc2)c([N+](=O)[O-])c1	76%	?	65*	?	8%	126*
O=C(NCCc1ccc([N+](=O)[O-])cc1)c1ccccc1	?	?	29*	·	·	61*
CC1(C)CC(N2CCCC2)=CC(=[N+]2CCCCC2)C1	0.83µM*	?	3	?	?	-7
COCCCNCCCOc1ccc(Cl)cc1Br	?	?	1	16µM*	-18%	-11
Cc1cc(Cl)c(S(=O)(=O)Nc2ccc(Cl)cn2)cc1OCC(N)=O	4%	12%	-3	6%	22%	-6
